Many of the other results were omitted from the sample, so hits are more common in it than they were.
Shiga toxin inh: inhibitors of Shiga toxin in Vero cells. Vero cells, Shiga toxin protein synthesis inhibition reporter. inhibition, % at 38.7 µM. actives 9.2% (n = 290,000). AID 2315; in the data active = inhibition mostly above about 28%, no sharp cut-off; inactive = mostly below about 43%
RE007 growth inh: less growth of the S. pombe RE007 Vpr strain. S. pombe RE007 Vpr strain, BacTiter-Glo ATP luminescence, 24 h. actives 0.21% (n = 360,000). Potency, µM (top dose mostly 92.2 µM), actives largely listed as inhibitors. AID 651644; active = well fitted falling curve with a large enough effect; inconclusive = small, poorly fitted or top-dose-only effect; inactive = no such curve, though single readings can be large or run the other way; note: nearly all actives have a fitted effect of over 50% in size
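Fission yeast RE007 carrying one integrated HIV-1 vpr copy, seeded at OD 0.01 in PMG+AL medium with 23 nL pinned compound. Grown 24 h at 30 degrees; viability read by BacTiter-Glo luminescence after 5 min.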
Cycloheximide cs: counter-screen hit for Shiga toxin inhibitors, cycloheximide | cell reporter, cycloheximide protein synthesis inhibition counterscreen | max response, % | actives 12% (n = 300,000) | AID 2314; in the data active = max response mostly above about 13%, no sharp cut-off; inactive = mostly below about 14%; note: read at 38.3 µM for the half of the compounds with a filed dose
LmPK inh: LmPK (Leishmania mexicana) enzyme inhibition; purified LmPK, Kinase-Glo ATP luminescence, 1 h; Potency, µM (series often up to 57.5 µM), actives largely listed as inhibitors; actives 0.37% (n = 290,000); Q27686; AID 1721
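0.1 nM LmPK, 0.5 mM PEP, 0.1 mM ADP; 50 mM imidazole pH 7.2, 7 mM MgCl2, 50 mM KCl; 1 h RT. Kinase-Glo luminescence readout, normalized to no-enzyme (full inhibition) and uninhibited wells.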
FBPA Giardia inh: inhibitors of Giardia lamblia fructose-1,6-bisphosphate aldolase | A8B2U2 | Potency, µM (top dose mostly 59.6 µM), most hits filed as inhibitors | actives 0.71% (n = 290,000) | AID 2451 | purified Giardia FBPA; note: nearly all actives have a fitted effect of over 55% in size
Target sequence (A8B2U2 whole entry, looked up): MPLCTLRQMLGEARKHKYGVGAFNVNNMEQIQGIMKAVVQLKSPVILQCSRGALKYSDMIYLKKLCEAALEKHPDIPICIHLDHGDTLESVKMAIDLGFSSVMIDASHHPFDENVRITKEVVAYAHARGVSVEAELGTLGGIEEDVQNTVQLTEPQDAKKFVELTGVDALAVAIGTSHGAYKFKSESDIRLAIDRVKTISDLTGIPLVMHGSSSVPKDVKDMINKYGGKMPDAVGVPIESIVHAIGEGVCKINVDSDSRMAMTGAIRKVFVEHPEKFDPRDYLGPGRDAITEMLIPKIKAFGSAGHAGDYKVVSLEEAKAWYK
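40 nM FBPA preincubated 10 min at RT with compound (up to 57.5 uM final), then substrate plus GAPDH/TPI/NAD/arsenate coupling and diaphorase/resazurin added. Fluorescence read after 20 min at RT, 525/598 nm.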
Tb PYK inh: T. brucei pyruvate kinase inhibition; Q57TT1; TbPYK enzyme, Kinase-Glo Plus ATP luminescence, 45 min; Potency, µM (top dose mostly 76.8 µM), usual class: inhibitors; actives 0.12% (n = 410,000); note: nearly all actives have a fitted effect of over 50% in size
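Luminescent Kinase-Glo Plus end-point after 45 min room-temperature reaction of T. brucei pyruvate kinase started with 130 uM ADP (final). Buffer TEA 50 mM pH 7.2 with KCl, MgCl2, BSA, Tween-20; titration-based qHTS with fitted concentration-effect curves.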
Numbers stand for hits; i = inactive; ? = inconclusive; nt = no result given; [ ] = another dose, or the depositor's remark. Unless noted, calls come from the whole dose curve; as a rule, active = well fitted curve in the direction sought with a large enough effect; inconclusive = small, poorly fitted or top-dose-only effect, or another doubt; inactive = no such curve, though single readings can be large; an effect the other way counts as inactive or inconclusive.

SMILES	Shiga toxin inh	RE007 growth inh	Cycloheximide cs	LmPK inh	FBPA Giardia inh	Tb PYK inh
OC(c1ccccc1)(c1nc(-c2cccc(C(F)(F)F)c2)cs1)C(F)(F)F (stereo not drawn)	nt	28µM	nt	nt	nt	i
O=C(NCCc1c[nH]c2ccccc12)C(=O)NCC1OCCCN1S(=O)(=O)c1ccccc1 (stereo not drawn)	i	i	i	i	i	i
COCCNC(=O)Cn1nc(N2CCN(c3ccccc3OC)CC2)ccc1=O	nt	nt	nt	nt	nt	i
COc1ccccc1C(=O)Nc1c(C)cc(Br)cc1C	i	i	i	i	i	i
COc1cccc(C(=O)Nc2cccc(-c3cn4ccsc4n3)c2)c1OC	nt	nt	nt	nt	nt	i
CN(Cc1ccccc1C#N)S(=O)(=O)c1cccs1	i	i	i	i	i	i
CC(C)c1noc(-c2ccccc2OCC(=O)Nc2cccc([N+](=O)[O-])c2)n1	nt	nt	nt	nt	nt	i
CCc1ccc(N2C(=O)Cc3c2nc(N)c(C#N)c3N)cc1	113.6	i	23.3	i	i	i
CCc1ccc(NC(=O)c2ccc3nc(N)sc3c2)cc1	68.1	?	62.1	i	i	i
Cc1c(NC(=S)NC(=O)c2sc3ccccc3c2Cl)cccc1C(=O)O	161	i	61	i	i	i
O=C(/C(Cl)=C/Nc1ccc(Br)cn1)C(F)(F)F	i	i	16.0	i	i	i
O=C(NCCc1csc(-c2ccc(Cl)cc2)n1)c1cccs1	nt	nt	nt	nt	nt	i
Cc1cc(C(=O)COC(=O)c2ccccc2O)c(C)n1CC1CCCO1 (stereo not drawn)	nt	?	nt	nt	nt	i
COc1cccc(-c2nc(-c3ccc4c(c3)NC(=O)CO4)cs2)c1	104.5	i	49.8	i	i	i
Cn1c(=N)n(CC(=O)c2cccs2)c2ccccc21	149	i	56	i	i	i
CC(CNC(=O)c1sc2ncccc2c1-n1cccc1)c1ccccc1 (stereo not drawn)	nt	nt	nt	nt	nt	i
CCc1cccc(OCC(=O)Nc2ccc(S(=O)(=O)Nc3cc(C)nc(C)n3)cc2)c1	nt	nt	nt	nt	nt	i
Cc1ccc(CN2c3ccccc3S(=O)(=O)c3ccccc32)cc1	nt	nt	nt	nt	nt	i
COC(=O)CSc1nnc(C)n1-c1ccc(C)cc1	i	i	i	i	i	i
O=C1C=CC2(O[C@H](c3ccccc3)[C@@H](c3ccccc3)O2)[C@H](Sc2ccccc2O)C1	nt	40µM	nt	nt	nt	?
CC(C)CO/N=C1/C[C@@H](O)[C@@H](O)[C@@H]2[C@@H]3C(=O)N(Cc4ccc5c(c4)OCO5)C(=O)[C@H]3CC[C@H]12	nt	nt	nt	nt	i[12.9 µM]	nt
N#C/C(=C\c1ccc(Cl)cc1)c1nc2ccccc2o1	i	i	i	i	i	i
Cc1cc(Cl)ccc1OCC(=O)N1CCN(c2ncccn2)CC1	i	i	i	i	i	i
O=C1NC(c2cccs2)Nc2ccccc21 (stereo not drawn)	37.9	i	20.7	i	i	?
CSc1ccccc1NC(=S)NCc1ccc(Cl)cc1	151	i	37	i	i	i
SMILES	Shiga toxin inh	RE007 growth inh	Cycloheximide cs	LmPK inh	FBPA Giardia inh	Tb PYK inh
COc1ccc2cc3cc(C(=O)NC(C)C)oc3nc2c1	75.5	i	48.1	i	i	i
CCOC(=O)COn1c(=O)c(-c2ccc(F)cc2)[n+]([O-])c2ccccc21	i	i	i	i	?	i
CCOc1ccccc1C(=O)NCCNC(=O)c1ccccc1OCC	nt	i	nt	nt	nt	i
Cc1cccc(C(=O)O/N=C(\N)CS(=O)(=O)c2ccccc2)c1	i	i	15.6	i	nt	i
Cc1ccc2nc(-c3ccc(NC(=O)COC(=O)c4ccco4)cc3)sc2c1	80	i	46	i	i	i
CCNC(=O)COc1ncnc2scc(-c3ccc(F)cc3)c12	i	i	i	i	i	i
CCCCOC(=O)c1ccc(Nc2nc3ccccc3c3nnc(C)n23)cc1	nt	nt	nt	nt	nt	i[15.4 µM]
Cc1ccc(-c2cc(C(=O)NCc3ccccn3)no2)cc1	84.6	i	45.0	i	i	i
Cc1cc(=O)n(Cc2ccc(F)cc2Cl)c2c1c(C)nn2C	nt	nt	nt	nt	nt	i
O=C(COc1ccc(Cl)cc1)N1CCCCC1	52	i	34	i	i	i
CCOc1cccc2cc(-c3nc4sc5c(c4c(=O)[nH]3)CCC(C)C5)c(=O)oc12 (stereo not drawn)	nt	nt	nt	nt	nt	i
Cc1ccc(/C=N/n2c(C)nc3ccccc3c2=O)o1	i	i	i	i	i	i
CN1CCN(c2ccc(C(=O)c3ccccc3)cc2[N+](=O)[O-])CC1	32	i	40	i	i	i
CC(=O)c1sc(-c2ccccc2)cc1N	i	i	i	i	i	i
O=C(Oc1ccc(Cl)c2cccnc12)c1cccc([N+](=O)[O-])c1	i	?	i	i	i	i
COc1cccc(N2CCN(S(=O)(=O)c3ccc4c(c3)oc(=O)n4C)CC2)c1	i	i	17	i	i	i
CCOC(=O)c1cc2c(=O)n3ccccc3nc2n(C(C)C)c1=NC(=O)c1cc2ccccc2o1	nt	nt	nt	nt	nt	i
O=C(O)C1CC(=O)N(c2ccc(OCc3ccccc3Cl)cc2)C1 (stereo not drawn)	i	i	i	i	i	i
COc1cccc(Nc2ncnc3ccccc23)c1	99	i	31	?	i	i
Cc1ccc(NC(=O)CSC2=C(C#N)C(c3ccco3)C3=C(CCCC3=O)N2)cc1 (stereo not drawn)	i	i	19	i	?	i
COc1ccc2[nH]cc(CCNc3ncncc3-c3ccccc3C)c2c1	nt	nt	nt	nt	i	nt
COC(=O)[C@@]1(Cc2ccc(OC)cc2)[C@H]2c3cc(C(=O)N4CCCC4)n(CCc4c[nH]c5ccc(OC)cc45)c3C[C@H]2CN1C(=O)c1ccccc1	nt	nt	nt	nt	i	nt
CCc1ccccc1NC(=O)CSc1nc2c(c(=O)[nH]1)CN(Cc1ccccc1OC)CC2	nt	nt	nt	nt	nt	i
Cc1ccc(Nc2nc(N)nc(CCl)n2)cc1	96	i	75	i	i	i
COC(C)=O	nt	nt	nt	nt	nt	i
Cc1cc(N2CCN(C(=O)c3ccco3)CC2)c2ccccc2n1	i	i	i	i	i	i
COC(=O)c1ccccc1NC(=O)Cn1cnc2sc(C)c(S(=O)(=O)N3CCC(C)CC3)c2c1=O	nt	nt	nt	nt	nt	i
